PubChem BioAssay AID431 (Sanford-Burnham Center for Chemical Genomics, 2006)
Screen size: about 63,000 compounds; about 1,100 (1.7%) were called active. The list comes from a sample in which actives are over-represented; it also holds similar structures and randomly drawn compounds. Results with a measured potency or affinity are listed apart. Values without a mark were called inactive.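 The calls were made as follows: active = compounds whose percent cytotoxicity in the single-dose primary screen, scaled between solvent and toxic-drug controls, exceeds 50; inactive = the rest.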

experiment: cytotoxicity in KRAS-transformed pancreatic duct cells, primary screen, cell-based, fluorescence, HTS (AID 431); settings: HPDE-C7K KRASV12 cells, Alamar Blue viability, 48 h; at 10 µM; active compounds read high;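 also: 0% = DMSO solvent wells and 100% = doxorubicin-treated wells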

Compound | cytotoxicity
CCOC(=O)COc1ccc(S(=O)(=O)NCCC2=CCCCC2)cc1 | 53.1% (active)
CCOC(=O)c1c(N)sc(C(=O)Nc2ccc3c(c2)OCO3)c1C | 19.8%
COc1cc2c(cc1NC(=O)CN1C(=O)NC3(CCc4ccccc43)C1=O)oc1ccccc12 (stereo not given) | 55% (active)
CCCCn1c2c(c3ccccc31)CCc1nonc1-2 | 14.8%
CC(=O)c1cccc(NC(=O)NC(C)c2ccncc2)c1 (stereo not given) | -4.4%
COC(=O)C1=C(C)NC(=O)C1(NC(=O)CN1CCCC1=O)C(F)(F)F (stereo not given) | 13.1%
CN=C(Nc1cc(C)nn1CCC#N)c1ccccc1F | 4.4%
O=S1(=O)Nc2c(ccc3cccnc23)-c2ccccc21 | 86% (active)
CCSc1nnc(NC(=O)NC(CC)(C(F)(F)F)C(F)(F)F)s1 | 19.4%
COc1ccc(-c2cc(-c3ccccc3O)[nH]n2)cc1OC | 61.1% (active)
Cn1cnc2c(N3CCCCC3)nccc21 | 3.7%
COC(=O)Nc1nc2ccc(Sc3ccccc3)cc2[nH]1 | 57.5% (active)
Cc1cccc(N(CC(=O)NC2CCCCC2)C(=O)CCC(=O)Nc2cc(C)ccn2)c1 | -11.1%
C=C(C)COc1ccc(-c2n[nH]c(C)c2Oc2ccccc2OC)c(O)c1 | 66.1% (active)
CN(CC(=O)Nc1ccc(C#N)cc1)Cc1ccc(Cl)cc1 | 2.8%
O=C(O)C1C2C=CC3(CN(Cc4ccco4)C(=O)C13)O2 (stereo not given) | 1.9%
COC(=O)c1[nH]c2c(c1C)C(=O)CC(c1cc(OC)ccc1OC)C2 (stereo not given) | 18.9%
O=C(CCN1C(=O)C2C3C=CC(C3)C2C1=O)NCc1cccnc1 (stereo not given) | -6.8%
Cc1ccc(OCC(=O)NCCO)cc1C | 9.8%
COCCN(C(=O)Cc1cccs1)c1nnc(-c2ccncc2)s1 | -16.9%
COC(=O)Cn1cnc2c(C#N)c3n(c2c1=O)CCCCC3 | -14.2%
O=C(COc1cc(Cl)ccc1Cl)Nc1nnc(CC(=O)N2CCOCC2)s1 | -20%
Cc1c(NC(=O)Nc2ccc(Cl)cc2)c(=O)n(-c2ccccc2)n1C | -17%
Cn1c(=O)c2c(nc(NCCCN3CCOCC3)n2Cc2ccc(Cl)cc2Cl)n(C)c1=O | 0.9%

Compound | cytotoxicity
O=C(Nc1ccc2oc(-c3ccccc3)nc2c1)c1cccnc1 | 34.5%
c1ccc(-c2oc3ncnc(NCCCN4CCOCC4)c3c2-c2ccccc2)cc1 | 59.8% (active)
Cc1ccc(-c2cc(-c3ccccc3)c(C#N)c(N)n2)o1 | 10.2%
Cc1cc(C)c2nc(SCC(=O)N3CCCCC3)c(C#N)cc2c1 | 2.7%
Cc1ccccc1Cn1cc(NC(=O)c2noc3c2CC(C(C)(C)C)CC3)cn1 (stereo not given) | -6.5%
CCOC(=O)CN(Cc1ccccc1)S(=O)(=O)c1ccc(NC(C)=O)cc1 | 8.6%
CCOC(=O)C1CCCN(c2c(NCc3ccco3)c(=O)c2=O)C1 (stereo not given) | 2.5%
Cc1cc(-n2c(=O)c(C#N)cc3c(=O)n4ccccc4nc32)no1 | -4.7%
COc1ccc(C2NC(=O)NC(C)=C2C(=O)Nc2cc(C)ccc2C)cc1OC (stereo not given) | 1.2%
CCOC(=O)c1sc(NC(=O)CSc2n[nH]c(-c3ccccc3)n2)c(C#N)c1C | -1.8%
CCN(CC)c1ccc(NC(=O)Nc2cccc(C(C)=O)c2)cc1 | 16.4%
CC(C)C(CC(=O)N1CCCCC1)C1CCOC(C)(C)C1 (stereo not given) | -5.8%
CCOC(=O)c1sc(NC(=O)CSc2ncn(-c3ccccc3)n2)nc1C | 76.1% (active)
CCOC(=O)N1CCC(NC(=O)c2cc(C(=O)Nc3cccc(OC)c3)ccc2CO)CC1 | 1.1%
Cc1cccc2sc(NC(=O)CN(C)S(=O)(=O)c3cccs3)nc12 | 28.8%
COc1ccc(-c2nnc(SCCc3ccccc3)n2N)cc1 | 4.3%
CCn1c(SCC(=O)c2cc(OC)ccc2OC)nnc1C1CC1 | 4.1%
CN(C)S(=O)(=O)c1ccc(C(=O)Nc2ccc(Cl)cc2)cc1 | 1.5%
Cc1c(NC(=O)COC(=O)C2CC3C=CC2C3)c(=O)n(-c2ccccc2)n1C (stereo not given) | -2.3%
CCOC(=O)Cc1cc(=O)n(-c2nc3ccccc3s2)[nH]1 | 79.8% (active)
Cc1cc(NC(=O)c2cc(-c3ccncc3)nc3c(C)cccc23)no1 | 68.1% (active)
CC1(N2CCOCC2)CC2(O)C(=[N+]1[O-])CCc1c2no[n+]1[O-] (stereo not given) | 58.3% (active)
CC1=C(C(=O)Nc2cccc(C)n2)C(c2ccc3c(c2)OCO3)C2=C(CC(c3ccco3)CC2=O)N1 (stereo not given) | 7.4%
Cc1cccn2c(=O)c(/C=N/O)c(N3CCCCC3)nc12 | 3.4%

Compound | cytotoxicity
Cn1c(N)c(C(=O)CSc2nc3ccccc3n2-c2ccccc2)c(=O)n(C)c1=O | 103% (active)
COc1cc(C2C(C#N)=C(N)Oc3cc(N)ccc32)cc(OC)c1OC (stereo not given) | 54.9% (active)
Cn1c(=O)c2c(nc(NCCCN3CCOCC3)n2Cc2ccc(Cl)c(Cl)c2)n(C)c1=O | -1.2%
COCCOC(=O)c1[nH]c2c(c1C)C(=O)CC(c1ccc(F)cc1)C2 (stereo not given) | 5.3%
O=C(CN1C(=O)c2ccccc2C1=O)Nc1cccnc1 | 10.7%
O=C1C(C=Nc2ccccc2O)=C(O)c2ccccc21 | 13.8%
CCc1ccccc1NC(=O)CN(C)C(=O)CN1C(=O)NC2(CCCCCC2)C1=O | 2.1%
COc1cc(C2Nc3cccc4cccc(c34)N2)cc(OC)c1OC(C)=O | 83.6% (active)
Cc1cc(C(=O)CSc2nnc(Nc3ccccc3)s2)c(C)n1CC1CCCO1 (stereo not given) | 1.1%
N#CC(C(=O)OC1CCCCC1)c1nc2ccccc2nc1N1CCCCC1 (stereo not given) | 5.4%
CC(C)(C)C1CCC2(CC1)C(C#N)=C(SCC(=O)NC1CCCCC1)NC(=O)C2C#N (stereo not given) | 54.5% (active)
CC(C)c1ccc(O)c(N)c1 | 8%
N#Cc1cc(C(=O)c2cc(Br)ccc2O)cn(C2CC2)c1=O | 10.6%
N#CC1=C2SCN(Cc3ccccc3)CN2C(=O)CC1c1cccs1 (stereo not given) | -0.4%
O=S(=O)(c1cccc(Cl)c1)N1CCCC1 | -5.7%
CCC(c1nnnn1Cc1ccccc1)N(Cc1ccco1)Cc1cc2cc(OC)ccc2[nH]c1=O (stereo not given) | 22.2%
CCOC(=O)N1CCN(C(=O)CCn2nc(-c3ccc(Cl)cc3)ccc2=O)CC1 | -0.1%
Cc1ccccc1S(=O)(=O)Cc1ccc(C(=O)N2CCN(c3cccc(C)c3C)CC2)o1 | 73.9% (active)
Cc1cc(C)n(-c2nc(Nc3ccccc3)nc(-n3nc(C)cc3C)n2)n1 | 9.6%
CC1CCCN(C(=O)Cn2nnc(-c3cccnc3)n2)C1 (stereo not given) | 1%
O=S(=O)(c1ccc(F)cc1)N1CCC(N2CCN(c3ccccc3)CC2)CC1 | 16.8%
COc1ccc(Cl)cc1NS(=O)(=O)c1ccc(S(=O)(=O)N2CCCC2)cc1 | 19.4%
